PubChem BioAssay AID743445 (Broad Institute, 2014)
The campaign covered roughly 310,000 compounds. About 1,700 (0.55%) were called active. No stated cut-off is given here; in the data, active means inhibition above about 50%; inactive means the rest. This excerpt belongs to a sample that is enriched for actives.

The compounds below were run against Histone-lysine N-methyltransferase NSD2 (Homo sapiens) (UniProt O96028) (assay: blockers of NSD2 lysine methylation activity – biochemical, AlphaScreen, single concentration, set 2, primary screen (AID 743445)). Conditions: NSD2 peptide methylation, 120 min, at 12.5 µM, stronger effect = higher value.
Sequence of Histone-lysine N-methyltransferase NSD2 (Homo sapiens) (O96028 whole entry, looked up): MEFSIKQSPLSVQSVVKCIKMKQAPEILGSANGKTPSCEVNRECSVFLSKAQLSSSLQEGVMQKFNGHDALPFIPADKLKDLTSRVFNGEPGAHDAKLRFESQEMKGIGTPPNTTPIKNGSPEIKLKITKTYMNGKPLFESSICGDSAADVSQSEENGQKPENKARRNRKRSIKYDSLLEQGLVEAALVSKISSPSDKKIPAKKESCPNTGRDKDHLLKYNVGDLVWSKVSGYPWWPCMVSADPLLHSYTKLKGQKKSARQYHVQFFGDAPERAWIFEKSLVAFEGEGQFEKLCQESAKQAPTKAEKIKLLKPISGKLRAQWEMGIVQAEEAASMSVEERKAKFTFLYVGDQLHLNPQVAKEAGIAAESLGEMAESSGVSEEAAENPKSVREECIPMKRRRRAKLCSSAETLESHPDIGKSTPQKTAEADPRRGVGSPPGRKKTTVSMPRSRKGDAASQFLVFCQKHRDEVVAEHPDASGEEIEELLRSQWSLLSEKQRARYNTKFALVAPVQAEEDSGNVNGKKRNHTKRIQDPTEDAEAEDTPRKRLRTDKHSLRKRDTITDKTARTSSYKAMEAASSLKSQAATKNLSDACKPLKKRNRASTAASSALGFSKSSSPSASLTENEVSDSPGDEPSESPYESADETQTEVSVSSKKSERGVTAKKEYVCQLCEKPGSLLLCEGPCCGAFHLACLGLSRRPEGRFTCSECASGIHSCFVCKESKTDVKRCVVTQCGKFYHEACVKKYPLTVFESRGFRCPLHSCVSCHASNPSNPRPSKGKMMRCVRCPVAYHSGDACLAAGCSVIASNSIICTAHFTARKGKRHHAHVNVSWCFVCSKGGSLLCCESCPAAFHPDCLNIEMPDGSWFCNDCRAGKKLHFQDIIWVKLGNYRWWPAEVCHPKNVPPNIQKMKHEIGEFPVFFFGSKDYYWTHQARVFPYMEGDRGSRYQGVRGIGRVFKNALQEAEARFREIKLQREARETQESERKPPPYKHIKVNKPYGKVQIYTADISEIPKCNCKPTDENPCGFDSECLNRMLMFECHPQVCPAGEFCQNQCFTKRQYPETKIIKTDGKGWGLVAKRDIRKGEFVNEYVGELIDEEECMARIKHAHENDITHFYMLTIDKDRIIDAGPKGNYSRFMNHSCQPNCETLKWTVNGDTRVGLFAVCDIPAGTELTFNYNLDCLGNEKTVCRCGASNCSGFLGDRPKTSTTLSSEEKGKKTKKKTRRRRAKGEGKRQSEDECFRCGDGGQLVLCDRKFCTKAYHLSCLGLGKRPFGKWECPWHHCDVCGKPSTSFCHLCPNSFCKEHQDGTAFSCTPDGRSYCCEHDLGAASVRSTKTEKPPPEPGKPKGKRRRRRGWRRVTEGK

Compound	inhibition
COCCn1c(C)cc(C(=O)CSc2nc3ccccc3c(=O)n2C(C)COC)c1C (stereo not given)	1.34% (inactive)
CC(=O)N1CCCN(C2=Nc3ccccc3Sc3ccccc32)CC1	0.906% (inactive)
Nc1nonc1-n1nnc(C(=O)N/N=C/C2CCCCC2)c1-c1ccccc1	4.38% (inactive)
CC1CCN(c2ccc(C(=O)O)cc2NS(=O)(=O)c2ccc(Br)s2)CC1	1.4% (inactive)
Nc1[nH][nH]c(=O)c1N=Nc1ccc2c(c1)OCO2	4.47% (inactive)
CCOC(=O)c1nnn(-c2nc(OC)nc(N(C)C)n2)c1-c1ccccc1	-2.39% (inactive)
NC1=CC(=O)C(=O)c2cccnc21	122% (active)
O=C(NNS(=O)(=O)Cc1ccccc1)c1ccc([N+](=O)[O-])cc1	-3.19% (inactive)
C[C@H]1CCC/C=C/C(=O)c2c(O)cc(O)cc2CC(=O)O1	5.2% (inactive)
CC1CCN(CCC(=O)Nc2ccccc2)CC1	51.1% (active)
COc1ccc(NC(=O)C2(C)Cc3c(-c4cccc(NC(C)=O)c4)ccnc3O2)cc1OC (stereo not given)	1.97% (inactive)
C/C(=N\O)C1(C)N(O)C(C)(C)C(c2ccc(Br)cc2)=[N+]1[O-] (stereo not given)	-1.39% (inactive)
CCOC(=O)C1=C(C)NC2=C(C(=O)CC(C)(C)C2)C1c1ccc2c(c1)OCO2 (stereo not given)	15.9% (inactive)
COc1ccc(CN(CCN2CCOCC2)C(=O)c2ccc(C)cc2)cc1OC	6.86% (inactive)
COC(=O)c1ccc(CSc2nnc(N)s2)o1	-2.67% (inactive)
O=C(NNC(=O)c1ccc(Cl)nc1)c1ccc(Br)cc1	98.9% (active)
CCc1nc2c(OCCOc3ccccc3)cccn2c1N(C)C(=O)c1cccs1	-0.996% (inactive)
Cc1cc(C)cc(N(CC(=O)NCCSCc2ccco2)S(C)(=O)=O)c1	7.95% (inactive)
Cc1[nH][nH]c(=O)c1C(c1ccc(-c2ccc(Cl)cc2)o1)c1c(C)[nH][nH]c1=O	105% (active)
O=C(CSc1nnnn1-c1ccccc1)NCc1ccco1	-2.53% (inactive)
Cc1ccc(/C=N/NC(=O)c2cc3ccccc3cc2O)o1	50% (active)
Cc1ccnc(N2CCCC(C(=O)NC3CC3)C2)n1 (stereo not given)	-1.73% (inactive)
O=c1[nH]c(CN2CCOCC2)nc2cc(Cl)ccc12	108% (active)

Compound	inhibition
CCN1CCCC1CNC(=O)c1cc2cc(OC)c(OC)cc2[nH]1 (stereo not given)	17.7% (inactive)
CC(=O)Nc1cccc(-c2cc3nc(NCc4cccnc4)n(C)c(=O)c3s2)c1	-4.37% (inactive)
COC(=O)CCCCC1=CCC2C(=O)C=C(O)C2C1 (stereo not given)	62.2% (active)
CCN1CCN(CCNC(=O)c2ccc3c(c2)NC(=O)/C(=C\c2cccc(Cl)c2)S3)CC1	2.99% (inactive)
O=C(Nc1cc(F)cc(F)c1)OC1CCC12CCC(c1ccccc1)CC2 (stereo not given)	-4.2% (inactive)
CCOC(=O)c1csc(NC(=O)C2CCCN(S(=O)(=O)c3ccc(Cl)s3)C2)n1 (stereo not given)	2.06% (inactive)
O=C(CSc1nnc(-c2ccccn2)n1-c1ccc(Cl)cc1)Nc1ccccc1-c1ccccc1	-2.53% (inactive)
Cc1ccccc1S(=O)(=O)NC(=O)C1(C)CCN1C(=O)C1(c2ccccc2)CCCC1 (stereo not given)	-0.963% (inactive)
CCOc1ccc(C(CC(=O)O)NC(=O)Cc2ccccc2)cc1OC (stereo not given)	0.638% (inactive)
Fc1ccc2nc(COCc3nc4ccc(F)cc4[nH]3)[nH]c2c1	-1.4% (inactive)
COc1ccccc1-c1cc(NC(C)=O)c2ncc(-c3ccc(F)cc3)n2c1	-0.432% (inactive)
Cc1sc2ncnc(SCC(=O)NC3CCS(=O)(=O)C3)c2c1C (stereo not given)	-1.67% (inactive)
O=C(Nc1ccccc1C(=O)Nc1ccc(F)cc1)c1ccccc1F	0.274% (inactive)
CC(=O)Nc1ccc(S(=O)(=O)N2CCSCC2)cc1	-0.875% (inactive)
Oc1ccc2ccccc2c1N=Nc1nccs1	34.1% (inactive)
COc1ccc(-c2cc(-c3nnc(SCC(=O)Nc4cccc5ccccc45)n3N)[nH]n2)cc1	-2.83% (inactive)
COC(=O)CNC(=O)c1ccccc1[N+](=O)[O-]	0.597% (inactive)
Cc1cccc(OCC(=O)NCCCNC(=O)c2ccccn2)c1	1.46% (inactive)
CCOc1cc(/C=C/C(=O)OCC(=O)NCCN2C(=O)CSC2=O)ccc1OCC(C)C	128% (active)
Cc1nn(-c2ccccc2)c(Cl)c1/C=N/NC(=O)c1nn(C)cc1[N+](=O)[O-]	6.06% (inactive)
O=S(=O)(Nc1ccc(C(O)(C(F)(F)F)C(F)(F)F)cc1)c1ccc(-c2ccccn2)s1	11.8% (inactive)
COc1ccc(NC(=O)Cn2nnc(C(=O)NCCc3ccc(OC)c(OC)c3)c2N)cc1	159% (active)
CCOc1ccc(CCN2C(=O)c3cccnc3C2=O)cc1OCC	-2.42% (inactive)

Compound	inhibition
O=C(NCc1ccc(Cl)cc1)C1CCCN(c2nc3ccccc3o2)C1 (stereo not given)	-10.7% (inactive)
COc1cc(C(=S)NC2CCCCC2)ccc1O	6.51% (inactive)
Cc1sc2ncnc(SCC(=O)Nc3ccc(CN4CCCC4)cc3)c2c1C	56.5% (active)
Nn1c(SCC(=O)N2c3ccccc3Sc3ccccc32)nnc1-c1n[nH]c2c1CCC2	14.3% (inactive)
Cc1[nH][nH]c(=O)c1C(c1ccc2c(c1)OCO2)c1c(C)[nH][nH]c1=O	84.4% (active)
CN(C)CCNC(=O)c1ccc(-c2cn3c(-c4ccc(Oc5ccccc5)cc4)cnc3cn2)cc1	1.51% (inactive)
CCN(CC)CCCC(C)n1c2nc(=O)[nH]c(=O)c-2nc2cc(Cl)ccc21 (stereo not given)	187% (active)
Cc1cc(=O)[nH]c(SCC(=O)Nc2ccc(F)cc2F)n1	-12.4% (inactive)
O=C(CSc1nnc(COc2ccccc2)n1Cc1ccco1)c1ccc2ccccc2c1	0.338% (inactive)
CCOC(=O)C(=O)N(Cc1ccccc1)c1ccccc1C(=O)Nc1cc(OC)ccc1OC	3.11% (inactive)
Cc1ccccc1CS(=O)(=O)Cc1ccc(C(=O)Nc2ccc(Cl)cc2)o1	1.09% (inactive)
COc1cccc(CSc2nnc(-c3cccnc3)n2Cc2ccccc2)c1	2.07% (inactive)
Cc1coc2c(O)cc3c(c12)OC1(N2CCCCC2)C(=O)NCCCC31 (stereo not given)	75.1% (active)
O=C(NCC1COc2ccccc2O1)c1ccc(NC(=O)c2cc(F)ccc2F)cc1 (stereo not given)	-0.735% (inactive)
COC(=O)[C@H](Cc1ccccc1)NC(=O)Nc1ccc(S(N)(=O)=O)cc1	59.7% (active)
O=C(Nc1cccnc1Cl)c1cc(-c2cccc(Cl)c2)on1	-7.36% (inactive)
Cc1cc(C)cc(NC(=O)N2CCC(N(C)CCC(C)C)CC2)c1	6.38% (inactive)
COc1ccccc1N(C)S(=O)(=O)c1ccc(C(=O)N2CCC(C(N)=O)CC2)cc1	-2.68% (inactive)
COc1ccc(CSc2nnc(SCC(=O)Nc3ccccc3C(F)(F)F)s2)cc1	0.831% (inactive)
O=C(NS(=O)(=O)c1cccs1)[C@H]1O[C@@H](n2ccc(=O)[nH]c2=O)[C@H](O)[C@@H]1O	0.413% (inactive)
COc1ccc(C(=O)CSc2nnc(-c3cnccn3)n2-c2ccc(C)cc2)cc1	-4.12% (inactive)
COC(=O)c1c(-c2cccs2)csc1NC(=O)CSc1ncnc2sc(C)c(C)c12	-3.04% (inactive)
O=C(CSc1nc2ccccc2s1)NN=Cc1ccc(O)cc1O	9.45% (inactive)

Compound	inhibition
COc1ccc(-n2c(SCC(=O)Nc3ccc4cn[nH]c4c3)nnc2-c2cccnc2)cc1	10.9% (inactive)
CCN1CCCC1CNc1ncnc2c1[nH]c1ccc(F)cc12 (stereo not given)	74.6% (active)
COc1ccccc1C(=O)CSc1nnc(-c2ccccn2)n1-c1ccccc1	-4.28% (inactive)
O=C(OCC(=O)N1CCN(c2ccccc2)CC1)c1ccc([N+](=O)[O-])s1	1.02% (inactive)
CCC(NC(=O)C1C2C=CC3(CN(Cc4ccccc4)C(=O)C13)O2)c1ccccc1 (stereo not given)	-0.276% (inactive)
O=C(NCCC1=CCCCC1)C1CCN(S(=O)(=O)c2ccc(Cl)s2)CC1	-2.83% (inactive)
O=C(NC1CCCCCC1)C1CCN(C(=O)c2ccc(Cl)cc2)CC1	-0.793% (inactive)
COc1ccc(-n2c(SCC(=O)Nc3ccc4c(c3)OCCO4)nnc2-c2ccc(Cl)cc2)cc1	3.06% (inactive)
COc1ccc(CSc2nnc(-c3cccc(C)c3)n2C)cc1	0.584% (inactive)
CCOC(=O)N1CCC(NC(=O)C(NS(=O)(=O)c2ccc3c(c2)CCN3C(=O)CC)C(C)C)CC1 (stereo not given)	17.1% (inactive)
O=[N+]([O-])c1ccccc1Nc1ccc(O)cc1	81% (active)
CCOc1ccccc1C(=O)Nc1cccc(C(=O)Nc2cc(C)ccn2)c1	1.28% (inactive)
CC(=O)Nc1ccc(-c2ccnc3c2CC(C(=O)NC(C)C)O3)cc1 (stereo not given)	-0.999% (inactive)
CC(=O)c1cccc(-c2cnc3c(NC=O)cc(-c4ccc(N5CCN(C)CC5)cc4)cn23)c1	2.68% (inactive)
CCOc1cc2ccccc2cc1C(=O)Nc1ccccn1	-0.208% (inactive)
Cc1ccc(-n2c(COc3ccccc3)nnc2SCC(=O)Nc2ccc3c(c2)OCCO3)cc1	5.45% (inactive)
COc1ccc(/C=N/Nc2cc(N3CCOCC3)nc(C)n2)c(OC)c1	7.29% (inactive)
COC(CNC(=O)[C@H](Cc1ccccc1)NC1(C(=O)NC2CCCCC2)CCCCC1)OC	-1.53% (inactive)
Cc1nc([N+](=O)[O-])cn1CC(=O)Nc1ccc2c(c1)OCO2	-1.66% (inactive)
CCc1ccccc1NC(=O)CSc1nnc(-c2cccs2)o1	3.02% (inactive)
CCC1=[N+]([O-])C(C)(/C(C)=N\O)N(O)C1(C)C (stereo not given)	96.5% (active)
